{"source": "PubChem BioAssay AID1471", "about": "(National Center for Advancing Translational Sciences (NCATS), 2008)", "note": "Screen size: about 230,000 compounds; about 310 (0.13%) were called active. Another 2% or so got no clear call; they are omitted. Calls come from the whole dose curve; as a rule, active = well fitted activation curve with a large enough effect; inconclusive = small, poorly fitted or top-dose-only effect; inactive = no such curve, though single readings can be large or run the other way. Shown is part of a subset that was picked to be rich in actives. Entries that show only a call come without a potency. Potency is the fitted concentration of half-maximal effect.", "data": [{"assay": "qHTS Multiplex Assay to Identify Dual Action Probes in a Cell Model of Huntington: Cytoprotection (ATP); note: nearly all actives have a fitted effect of over 45% in size;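 for cytoprotection (ATP increase): toxic huntingtin expression switched on by the ecdysone agonist tebufenozide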", "details": "PC12 HTT-Q103 induced, ATP luminescence, 40 h; series mostly up to 56.4 µM", "procedure,_shortened": "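PC12 cells with ecdysone-inducible HTT exon 1 Q103-GFP, induced with 100 nM tebufenozide and co-treated with library compounds in a dose series (1536-well, 1500 cells/well). Cytoprotection read as ATP content by ATPlite luminescence.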", "values": [{"compound": "COc1cc(OC)cc(-c2nc3ccccc3c(=O)n2NC(=O)c2cccnc2Cl)c1", "cytoprotection (ATP increase)": "-11.8% [at 10 µM] (inactive)"}, {"compound": "COCCCNC(=O)C1CC(=O)N(CCc2ccccc2)C1", "note": "(centres undefined)", "cytoprotection (ATP increase)": "inactive"}, {"compound": "O=C(Nc1ccc(O)cc1)c1ccccc1O", "cytoprotection (ATP increase)": "inactive"}, {"compound": "Nc1nc(CC(=O)CSc2ccc(Cl)cc2)nc(Nc2ccc(F)cc2)n1", "cytoprotection (ATP increase)": "-29.1% [at 10 µM] (inactive)"}, {"compound": "NC(=O)c1c(NC(=O)CSc2nc(N)cc(=O)[nH]2)sc2c1CCCC2", "cytoprotection (ATP increase)": "2.28% [at 10 µM] (inactive)"}, {"compound": "COC(=O)C1=C(N)Oc2cc(C)[nH]c(=O)c2C1c1ccc(Cl)cc1", "note": "(centres undefined)", "cytoprotection (ATP increase)": "-1.17% [at 10 µM] (inactive)"}, {"compound": "COC(=O)[C@@H]1CC2=CC(=O)CC[C@]2(C)[C@@]23O[C@@H]2C[C@@]2(C)[C@@H](CC[C@@]24CCC(=O)O4)[C@H]13", "cytoprotection (ATP increase)": "inactive"}, {"compound": "CC(C)(C)NCC(O)COc1cccc2[nH]c(=O)[nH]c12", "note": "(centres undefined)", "cytoprotection (ATP increase)": "inactive"}, {"compound": "COc1ccc(C2(C#N)CCC(C(=O)O)CC2)cc1OC1CCCC1", "note": "(centres undefined)", "cytoprotection (ATP increase)": "inactive"}, {"compound": "COc1ccc2c(c1)O[C@@H](c1ccc3c(c1)OCO3)[C@H](OC(=O)NCCc1ccc(OC)c(OC)c1)C2=O", "cytoprotection (ATP increase)": "inactive"}, {"compound": "COC(=O)C1=C(C(=O)OC)[C@@H]2N(Cc3ccccc3)c3ccccc3[C@@]23C[C@@H](C(=O)OC)N(S(=O)(=O)c2ccc(C(F)(F)F)cc2)C3=N1", "cytoprotection (ATP increase)": "23.4% [at 10 µM] (inactive)"}, {"compound": "CC(=O)OC1C([N+]2(C)CCCCC2)C[C@H]2C3CC[C@H]4C[C@H](OC(C)=O)C([N+]5(C)CCCCC5)CC4(C)C3CCC12C", "note": "(some centres undefined)", "cytoprotection (ATP increase)": "inactive"}, {"compound": "CCCCCCCC[C@@H](O)/C=C/C=C/C=C\\[C@@H](O)CCCC(=O)O", "cytoprotection (ATP increase)": "inactive"}, {"compound": "O=C(O)CCC(=O)O", "cytoprotection (ATP increase)": "inactive"}, {"compound": "CO[C@@]12[C@@H](COC(N)=O)C3=C(C(=O)C(C)=C(N)C3=O)N1C[C@@H]1N[C@@H]12", "cytoprotection (ATP increase)": "inactive"}, {"compound": "O=C1/C(=C/c2cccs2)SC(=S)N1C1CCS(=O)(=O)C1", "note": "(centres undefined)", "cytoprotection (ATP increase)": "-20.7% [at 10 µM] (inactive)"}, {"compound": "Cc1cc(=O)oc(C)c1C(=O)NCCN(C)Cc1ccccc1", "cytoprotection (ATP increase)": "inactive"}, {"compound": "C=C(C(C)=O)C(O)c1cccs1", "note": "(centres undefined)", "cytoprotection (ATP increase)": "inactive"}, {"compound": "CCCCCCCC/C=C\\CCCCCCCC(=O)NCC(=O)O", "cytoprotection (ATP increase)": "inactive"}, {"compound": "O=C(OCc1ccccc1)c1ccc(O)cc1", "cytoprotection (ATP increase)": "inactive"}, {"compound": "O=C(O)C[C@@H]1NC(=O)[C@H](Cc2ccccc2)NC1=O", "cytoprotection (ATP increase)": "inactive"}, {"compound": "O=C(NCCSCc1ccccc1)c1ccc(Cl)c(S(=O)(=O)N2CCOCC2)c1", "Potency": "0.398 µM (active)"}, {"compound": "COc1ccc(-c2noc(-c3ccc(C)cc3)n2)cc1", "cytoprotection (ATP increase)": "inactive"}, {"compound": "COC(=O)C1=C(C(=O)OC)[C@@H]2N(C)c3ccccc3[C@@]23C[C@@H](C(=O)OC)N(S(=O)(=O)c2cccs2)C3=N1", "cytoprotection (ATP increase)": "-27.2% [at 10 µM] (inactive)"}, {"compound": "Oc1ccc(Cl)c2c1CCC2", "cytoprotection (ATP increase)": "inactive"}, {"compound": "COc1cc2c(cc1OC)[C@@H](Cc1cc(OC)c(OC)c(OC)c1)[N+](C)(CCCOC(=O)CC/C=C/CCC(=O)OCCC[N+]1(C)CCc3cc(OC)c(OC)cc3[C@H]1Cc1cc(OC)c(OC)c(OC)c1)CC2", "note": "(some centres undefined)", "cytoprotection (ATP increase)": "inactive"}, {"compound": "COc1ccc(CCCOC(Cn2ccnc2)c2ccc(OC)cc2)cc1", "note": "(centres undefined)", "cytoprotection (ATP increase)": "inactive"}, {"compound": "CN(C)c1nc(N)nc(Cn2nnc(-c3ccc(C(F)(F)F)cc3)n2)n1", "cytoprotection (ATP increase)": "inactive"}, {"compound": "CC1=C(C/C=C(\\C)CCCC(C)CCCC(C)CCCC(C)C)C(=O)c2ccccc2C1=O", "note": "(centres undefined)", "cytoprotection (ATP increase)": "inactive"}, {"compound": "COc1ccccc1-n1nnnc1S(=O)(=O)Cc1ccc(Cl)cc1", "Potency": "25.1 µM (active)"}, {"compound": "CC(C)=CCN1CCC2(CCc3ccccc32)CC1", "cytoprotection (ATP increase)": "inactive"}, {"compound": "C[C@H]1Cc2c(-c3ccccc3)nc3c(c2CO1)CN(C(=O)C1CC1)CC3", "cytoprotection (ATP increase)": "-5.29% [at 10 µM] (inactive)"}, {"compound": "Nc1ccc(N=Nc2ccccc2Cl)c(N)n1", "cytoprotection (ATP increase)": "7.07% [at 10 µM] (inactive)"}, {"compound": "COc1ccc(-c2noc(-c3cccc(OC)c3OC)n2)cc1OC", "cytoprotection (ATP increase)": "inactive"}, {"compound": "Cc1csc(-c2coc3cc(O[C@@H]4O[C@H](CO)[C@@H](O)[C@@H](O)[C@H]4O)ccc3c2=O)n1", "cytoprotection (ATP increase)": "inactive"}, {"compound": "CCn1c(-c2ccoc2C)n[nH]c1=S", "Potency": "5.62 µM (active)"}, {"compound": "CCOC(=O)C1=C(C(=O)OCC)C(C(=O)OCC)N(S(=O)(=O)C(F)(F)F)c2ccccc21", "note": "(centres undefined)", "cytoprotection (ATP increase)": "inactive"}, {"compound": "CCn1c(-c2ccncc2)n[nH]c1=S", "cytoprotection (ATP increase)": "inactive"}, {"compound": "COC(=O)C1(C(C)=O)CC2=CC[C@H]3C(=O)N(c4ccccc4)C(=O)[C@H]3[C@@H]2Cc2ccccc2[C@@H]1C[N+](=O)[O-]", "note": "(some centres undefined)", "cytoprotection (ATP increase)": "inactive"}]}]}
